Cy5 interf NS3h = enhances or quenches Cy5 fluorescence in NS3h assay. 6% of 16,000 active. fluorescence interference ratio at 100 µM. Cy5-dT15 DNA with NS3h, fluorescence interference; actives lie on both sides; signal over control mean, under 1 quenches. AID 720488;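 active means compound fluorescence over control fluorescence at most 0.8, a quencher, or at least a set upper limit, an enhancer; inactive means ratio between 0.8 and the set upper limit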
NS3h inh CB = blocks HCV NS3 helicase binding to DNA; NS3h Cy5-dT15 DNA binding, fluorescence polarization; inhibition, % at 100 µM; 1.6% of 16,000 active; AID 687043;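 active means inhibition above the average over every tested compound plus 3 SD, cut at about 40% in these data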
Active calls of the source: *. Only some compounds are listed: those with a hit (about 7.6% of all), similar ones and a draw of the others.

SMILES	Cy5 interf NS3h	NS3h inh CB
Cc1ccc(-c2nc3cc(NC(=O)C(C)C)ccc3o2)cc1	1	17
CCOC(=O)COc1ccc(/C=C2\C(=O)NN(c3ccc(Cl)c(Cl)c3)C2=O)cc1OC	0.8*	18
CC(=O)Nc1ccc2nn(-c3ccc(F)cc3)nc2c1	1.1	0
CCCS(=O)(=O)c1c(S(=O)(=O)CCC)c2c(N)cccn2c1C(=O)c1ccc(OC)cc1	0.66*	18
O=[N+]([O-])c1ccccc1S(=O)(=O)NCCOc1ccc(Cl)cc1	0.82	6
COc1ccc(N(CC(=O)NC(C)c2ccccc2)S(C)(=O)=O)cc1 (configuration not stated)	1	1
CC(=O)Nc1ccc(S(=O)(=O)NNC(=O)c2ccccc2Cl)cc1	0.75*	15
CN(C)CC#CC(O)(c1ccccc1)c1ccccc1	1	-20
CCN(CC)c1ccc(NC(=O)c2ccc(Br)cc2)cc1	1	8
COc1ccc(N=C(NOC(C)=O)c2ccc(Cl)cc2)c(OC)c1	0.73*	10
COc1ccccc1C/C(N)=N\OC(=O)c1ccc(Cl)cc1	1	14
Cc1ccc(-n2c(=O)c3cc4c(=O)n(-c5ccc(C)c(C)c5)c(=O)c4c(C(=O)c4ccccc4)c3c2=O)cc1C	1.1	10
Cc1ccc(C(=O)N/C(=C\c2ccccc2F)c2nc(=S)[nH][nH]2)cc1	0.88	7
CC(=O)C1=C(O)C(=O)N(CC2CCCO2)C1c1ccc(Br)cc1 (configuration not stated)	1.1	-4
Cc1cc(/C=C2\C(=O)NC(=S)N(c3ccccc3)C2=O)c(C)n1-c1cccnc1	1.2*	15
COc1ccc(N(CC(=O)Nc2ccccc2Br)S(C)(=O)=O)cc1	1.3*	18
Cc1ccsc1/C=C1\SC(=S)N(C(C)C)C1=O	0.99	5
CC(=O)NS(=O)(=O)c1ccc(NS(=O)(=O)c2ccc(C)cc2)cc1	0.98	-1
CN(C)c1ccc(C(=O)N2CCN(Cc3ccccc3)CC2)cc1	0.84	-6
Cc1ccc(S(=O)(=O)N(CC(O)CN(CC(C)C)CC(C)C)c2cccc(C)c2)cc1 (configuration not stated)	0.77*	12
Cc1ccccc1NC(=O)CSc1ccccc1	1	7
CCC(C)c1ccc(OCc2nnc(NC(=O)Nc3ccccc3)s2)cc1 (configuration not stated)	1	11
O=C(Nc1ccc(Cl)cc1)c1ccc([N+](=O)[O-])cc1	1.1	9
COc1cc(OC)c([N+](=O)[O-])cc1/C=C(/C#N)C(=O)Nc1ccccc1	1.1	-1
COC(=O)C1=C(C)NC(C)=C(C(=O)OC)C1c1cn(-c2ccccc2)nc1-c1ccc(S(=O)(=O)N2CCOCC2)cc1	0.83	10
SMILES	Cy5 interf NS3h	NS3h inh CB
Cc1ccc(N2C(=O)/C(=C/c3ccccc3C)C(=O)NC2=S)cc1	1	3
Cc1ccc(-n2nc(C)c(-c3cccc([N+](=O)[O-])c3)c2C)cc1Cl	0.65*	7
Cc1cc(NC(=O)c2ccc(Cl)cc2)ccc1-c1cc2ccccc2oc1=O	0.66*	3
Cc1cc(C)nc(SCC(=O)OCC(=O)Nc2ccc(S(N)(=O)=O)cc2)n1	0.98	6
O=C1CCCCCC1CN1CCCCC1 (configuration not stated)	0.88	-8
CCc1ccc(NC(=O)c2ccc(Cl)cc2)cc1	0.95	-9
Cc1ccc(C(=O)/C=C2\C(=O)Nc3ccccc32)cc1	0.95	15
COC(=O)c1cc(NC(=O)COc2cc(C)c(Cl)c(C)c2)cc(C(=O)OC)c1	1.1	2
COC(=O)C1=C(C)NC(=O)NC1c1sccc1C (configuration not stated)	1	9
COc1ccc(C(CC(=O)c2ccccc2)S(=O)(=O)c2ccc(C)cc2)cc1 (configuration not stated)	0.64*	14
COc1ccc(C2CC(O)C(C)C(c3ccc(OC)cc3)N2)cc1 (configuration not stated)	0.73*	16
O=C(NCc1cccs1)c1cnn2c1NC(c1ccc(Br)cc1)CC2C(F)(F)F (configuration not stated)	0.49*	19
COc1ccc(/C(C)=N/N2CCN(Cc3ccc(Cl)cc3)CC2)cc1OC	0.68*	19
O=C1NC(=S)S/C1=C/c1ccc(-c2ccccc2)o1	1.1	18
N/C(=N/OC(=O)c1cccc(Br)c1)c1ccccn1	1.1	9
O=C(NN1C(=O)c2ccccc2C1=O)c1ccc(O)cc1	0.98	1
Cc1ccc(O)c(NC(=O)c2cnn3c(C(F)(F)F)cc(-c4ccco4)nc23)c1	0.58*	1
Cn1cnc2cc(Nc3nnc(-c4ccccc4)c4ccccc34)ccc21	1	-4
COc1cc(/C=N\n2cnnc2)ccc1O	0.94	2
O=C(O)c1ccc2c(c1)C(=O)N(c1ccc(-c3nc4cc(N5C(=O)c6ccc(C(=O)O)cc6C5=O)ccc4[nH]3)cc1)C2=O	0.65*	10
COc1ccc(/C=C/C(=O)c2ccc(Cl)cc2)c(OC)c1	0.97	4
NC(=O)CN(c1cccc([N+](=O)[O-])c1)S(=O)(=O)c1ccccc1	0.98	10
COc1ccc2oc(C)c(C(C)=O)c2c1	0.74*	16
O=C(COc1ccccc1)C(=C(O)c1ccccc1)c1nc2ccccc2[nH]1	1.4*	-23
CCOC(=O)C(CCOCCOc1c(Cl)cc(Cl)cc1Cl)C(=O)OCC	0.94	6
SMILES	Cy5 interf NS3h	NS3h inh CB
C=CCN1C(=O)NC(=O)/C(=C\c2ccc(OCc3ccccc3Cl)c(OC)c2)C1=O	1.2*	9
CC(=O)Nc1ccc2oc(-c3cccc(Cl)c3)nc2c1	1.2*	-20
CCOc1ccc2nc(SCC(=O)NC(C)c3ccccc3)sc2c1 (configuration not stated)	1	6
COc1cc(-c2cc(C(F)(F)F)n3ncc(C(=O)NCc4cccnc4)c3n2)cc(OC)c1OC	1.1	-1
CC(C)Oc1ccccc1NC(=O)CSCC(=O)Nc1ccccc1	0.98	7
COc1ccc(N(CC(=O)Nc2c(C)n(C)n(-c3ccccc3)c2=O)S(=O)(=O)c2ccccc2)c(OC)c1	1	2
CN(C)/C=C1\N=C(c2cccc(Br)c2)OC1=O	1	8
C/C(=N/N=C1\NC(=O)C(CC(=O)Nc2ccc(C(=O)O)cc2)S1)c1ccc([N+](=O)[O-])cc1 (configuration not stated)	1.1	7
O=C(Nc1ccccc1[N+](=O)[O-])c1ccc(N2C(=O)CCC2=O)cc1	1.1	7
CCn1c(-c2ccc([N+](=O)[O-])cc2)n[nH]c1=S	0.98	-3
Cc1cc(C)n2nc(-c3ccc(F)cc3)cc2n1	0.67*	21
CCOc1ccc(N(CC(=O)N2CCOCC2)S(C)(=O)=O)cc1	0.75*	16
CC(C)COc1ccc(C(=O)Nc2ccc(N3CCOCC3)c(Cl)c2)cc1	0.98	6
O=C(Nc1cccc(C(F)(F)F)c1)c1cnn2c(C(F)(F)F)cc(-c3cccs3)nc12	0.66*	8
CCOC(=O)c1sc(NC(=O)c2cncc(Br)c2)nc1C	1.1	-15
CCN(CC)c1ccc(NC(=O)c2ccc(OCc3ccccc3)cc2)cc1	0.96	16
COc1cc(/C=N\n2nnnc2N)cc(OC)c1OC	0.96	1
Cc1cc(C)cc(NC(=O)c2ccc(F)cc2)c1	1	12
Cc1cc(C(=O)Nc2ccccc2C(=O)O)ccc1NC(=O)C(C)(C)C	1	-1
C=CCNC(=O)CN(c1cc(Cl)cc(Cl)c1)S(C)(=O)=O	1.2*	5
CC(C)NC(=O)c1cnn2c1NC(c1ccc(Br)cc1)CC2C(F)(F)F (configuration not stated)	1.1	10

From PubChem BioAssay
